Measured values published in PubChem BioAssay (NCI).
Compounds without any hit were thinned out: in the full panel of roughly 79,000, 15% have a hit. Unmarked numbers belong to inactive results. Active and inactive are the calls of the source. No stated cut-off is given here; in the data, active means growth inhibition above about 70%; inactive means the rest.

How the values were obtained:
[1] = NCI Yeast Anticancer Drug Screen. Data for the rad50 strain (AID 155);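 further: 0% = growth of vehicle-only cultures of the same strain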; conditions: S. cerevisiae rad50 strain growth inhibition; at 50.0 µM; hits give high values
Procedure, shortened: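 Growth of the mutant yeast was measured after compound exposure and referenced to vehicle-treated cultures.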

[2] = NCI Yeast Anticancer Drug Screen. Data for the mec2-1 strain (AID 157); conditions: S. cerevisiae mec2-1 strain, at 50.0 µM, hits give high values
Procedure, shortened: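 Compounds were applied to mec2-1 yeast cells. Their growth was then compared with that of vehicle-treated cultures to give growth inhibition.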

[3] = NCI Yeast Anticancer Drug Screen. Data for the sgs1 mgt1 strain (AID 161);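 further: 0% = growth of cultures given vehicle only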; conditions: S. cerevisiae sgs1 mgt1 strain, at 50.0 µM, hits give high values
Procedure, shortened: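 This yeast growth screen uses a strain with defined DNA-repair lesions; compound-treated growth is compared with vehicle-treated growth.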

[4] = NCI Yeast Anticancer Drug Screen. Data for the cln2 rad14 strain (AID 165);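 further: 0% = growth equal to vehicle treated cultures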; conditions: S. cerevisiae cln2 rad14 strain, at 50.0 µM, hits give high values
Procedure, shortened: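 Strain: cln2 rad14 yeast, altered in cell cycle control and DNA damage repair. Read-out: growth inhibition vs vehicle.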

[5] = NCI Yeast Anticancer Drug Screen. Data for the bub3 strain (AID 167); conditions: S. cerevisiae bub3 mutant strain, at 50.0 µM, hits give high values
Procedure, shortened: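 Whole-cell yeast assay. The mutant strain was incubated with compounds, and growth inhibition was determined by comparison with vehicle-treated cells.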

[6] = NCI Yeast Anticancer Drug Screen. Data for the mlh1 rad18 strain (AID 175); conditions: S. cerevisiae mlh1 rad18 strain growth inhibition; at 50.0 µM; hits give high values
Procedure, shortened: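 A repair-deficient yeast strain is exposed to test compound, and growth is scored relative to vehicle-treated controls.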

Structure (SMILES) | growth inhibition [1] [%] | growth inhibition [2] [%] | growth inhibition [3] [%] | growth inhibition [4] [%] | growth inhibition [5] | growth inhibition [6] [%]
CC(=O)/C(=C\c1ccccc1)C(=O)CCN(C)C | 21.9 | 36.6 | 14.4 | 12.2 | 7% | -9.9
Cc1c(C2CC(=O)N(c3ccccc3)C2=O)c2ccccc2n1C (stereo not given) | -6.25 | -6 | -7.4 | -33.7 | 1.85% | -8.25
Nc1ncc(C(=O)O)c(N)n1 | 15.8 | 4.6 | 3.75 | -19.2 | -12.3% | 33.6
Oc1ccc(Cl)cc1C1=NC(/N=C\c2ccccc2)=NC(c2ccccc2)C1 (stereo not given) | -0.7 | -4.05 | -43 | -8.1 | -36.8% | -45
CC(=O)OCCCC1CO1 (stereo not given) | 14.9 | -13.7 | -1.4 | 3.15 | -14.2% | 10.6
CC(=O)c1c(-c2ccccc2)noc1C | 7.35 | -7.35 | -7.55 | -37.4 | -12.8% | -1.4
CN1C(C(=O)Nc2ccccn2)=C(O)c2ccccc2S1(=O)=O | 5 | 15.5 | 5.1 | 0.9 | -1.75% | 8.25
Cc1ccc(N=Nc2c(O)ccc3n[nH]nc23)cc1 | 2.75 | 0.2 | 31.9 | -46 | 18.9% | 6.95
COCc1c(C)[nH]c2ccc(N(C)C)cc2c1=O | -6.75 | -3.6 | -14.8 | -42 | -4.9% | -6.55
COC1=CC(=O)C(CCC(C)=O)=CC1=O | -41.3 | -29.6 | -9.55 | -16.4 | 15.2% | -4.3
COc1ccc(C2(C)c3ccccc3C(=O)C(C)(C)C2(C)CC(=O)O)cc1 (stereo not given) | -0.65 | 6.45 | -1.8 | -9.7 | 5.05% | 5.2
O=C(CN1CCCC1)Nc1ccc2sc3ccccc3c(=O)c2n1 | 17.2 | -29.7 | -5.75 | 21.6 | 11% | 3.55
c1coc(C2OCCO2)c1 | -24.1 | -31.6 | -26.6 | 6.75 | -21.8% | -3.1
Fc1ccc2c(c1)CC(CBr)O2 (stereo not given) | -14.2 | -8.5 | -4.5 | -23.9 | -1.95% | 2.8
Cc1ccc(N2CCN(C(=O)c3ccccc3)CC2)cc1 | -16.9 | 1.55 | -2.45 | -13.6 | 16.5% | -9.35
CC(=O)N1C(=O)C(=O)c2cc(Cl)ccc21 | -1.85 | -6.9 | 3.95 | -2.1 | -0.2% | -1.6
COC(c1ccc(C(C)(C)C)cc1)(c1ccc(C(C)(C)C)cc1)c1cc(C(O)(c2cc(C(OC)(c3ccc(C(C)(C)C)cc3)c3ccc(C(C)(C)C)cc3)c(C)cc2C)c2cc(C(OC)(c3ccc(C(C)(C)C)cc3)c3ccc(C(C)(C)C)cc3)c(C)cc2C)c(C)cc1C | -26.8 | -12.7 | -12.8 | 13.8 | -17.8% | -9.05
Nc1cccc(OCCOc2ccccc2[N+](=O)[O-])c1 | 5 | 26.6 | 28.1 | -4.7 | 29.5% | 18.9
CNC(=O)CC(=O)NC | -20.4 | -9.55 | -16.9 | 6.15 | 8.2% | -10.1
CC(=O)N1CC(C)(C)c2c1cc(C)c(O)c2C | 1.85 | -47.9 | -8.4 | -7.8 | 5.15% | -1.8

Structure (SMILES) | growth inhibition [1] [%] | growth inhibition [2] [%] | growth inhibition [3] [%] | growth inhibition [4] [%] | growth inhibition [5] | growth inhibition [6] [%]
O=C1C2C3C=C4c5ccccc5N(c5ccccc5)C4(C2C(=O)N1c1ccc([N+](=O)[O-])cc1)[C@H]1C(=O)N(c2ccc([N+](=O)[O-])cc2)C(=O)[C@@H]31 (stereo not given in full) | 14.7 | 22.1 | 21.9 | 13.2 | 28% | 19.1
CCOC(=O)c1c(OC)c(-c2ccccc2)c(=O)n2c3ccccc3n(C)c12 | 18.2 | 9.05 | -0.2 | -4.1 | -1.1% | 9.9
N#CC1=C(N2CCCC2)NC(=O)CC1=O | 0 | -4.4 | -0.6 | 35.6 | 7.2% | 1.4
COc1ccccc1N=NNc1ccc(S(=O)(=O)NC(C)=O)cc1 | 14.9 | -28.5 | -1.1 | -0.6 | -15% | 0.55
Br[C@H]1CC2CCC1C2 (stereo not given in full) | 23.1 | -23.9 | 2.9 | 6.9 | -6.1% | 5.65
CC(C)[O-].CC(C)[O-].O=c1cccccc1[O-].O=c1cccccc1[O-].[Ti+4] | -13.2 | 0.9 | 14.2 | 10.8 | -1.5% | 22.4
O=c1cc(O)n2ncnc2[nH]1 | -4.3 | -23.6 | -21.8 | 3.05 | -12.6% | 9
CC(C)=CCC/C(C)=C/c1cc(C(=O)O)c2c(ccc3ccccc32)n1 | 9.6 | 10.5 | 6.7 | 11.3 | 25.1% | 14.3
CCC(Cl)COP(=O)(OCC(Cl)CC)O/C(C)=C(/C)P(=O)(OCC(Cl)CC)OCC(Cl)CC (stereo not given) | 32.9 | 29.6 | 42.4 | 47.1 | 8.6% | 69
Nc1nc(=O)n(CCCOc2cccc(Cl)c2)cc1-c1ccc(Cl)c(Cl)c1 | 52.6 | 49.4 | 52.2 | 68.8 | 87% (active) | 51.5
Cc1ccc(C(C(=O)O)c2ccc(C)cc2)cc1 | 45.5 | 2.25 | 44.9 | 27.4 | 22.1% | 29.2
COc1cc2c(cc1OC)C(Cc1ccccc1CCCl)=NCC2 | 15.1 | 8.65 | -31.8 | -1.8 | -24.7% | 2.45
C#CC1(O)c2ccccc2C(=O)c2ccccc21 | -1.05 | -7.85 | -7.65 | -7.35 | 6.7% | -2.35
O=c1c2c(oc3c(Cl)cc(Cl)cc13)CCCC2 | 13.3 | -19.6 | -1.8 | 7.6 | 5.8% | 4.05
O=C(C[n+]1csc2ccccc21)c1ccc(-c2ccccc2)cc1 | 18.1 | 9.8 | -11.9 | -3.05 | 11.6% | 4.85
C=CCCCCCCCC(O)C1C[C@H](O)C(CCCCC)O1 (stereo not given in full) | -0.8 | -16.9 | 9.25 | 1.15 | -17.2% | -5
CCOC(=O)c1ncn(C2OC(CO)C(O)C2O)c1N (stereo not given) | 19.5 | 1.6 | 31.4 | 12.3 | 14.2% | 25.2
COC(=O)c1c(O)cc(OC)cc1OCc1ccccc1 | 10.7 | -4.4 | -4.8 | 27.6 | 31.4% | 2.95
Cc1nc(N)nc(C)c1N=Nc1cccc(Cl)c1 | 2.05 | 11.6 | 9.35 | -32.8 | 21.6% | 3.85
[O-]c1csc2n(-c3ccccc3)c3ccccc3[n+]12 | 4.95 | -16 | 1.85 | 28.4 | -4.65% | 6.65
